Source: PubChem
This is a sample that favours compounds with a hit; in the whole collection about 0.97% have one here.
LAP4-GFP MLPCN: modulators of TOR pathway LAP4-GFP in S. cerevisiae; 0.34% of 320,000 active; AID 2023; GFP response vs DMSO, % at 10 µM; S. cerevisiae LAP4-GFP multiplex, flow cytometry GFP, 3 h; median GFP as percent of DMSO wells;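 active means GFP response vs DMSO above a set limit, about the screen mean plus 3 SD, cut at about 150% in these data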
MEP2-GFP yeast: modulators of TOR pathway MEP2-GFP in S. cerevisiae; GFP response vs DMSO, % at 10 µM; 0.51% of 330,000 active; AID 2016; S. cerevisiae MEP2-GFP strain, flow cytometry GFP, 3 h; 100% = DMSO control level;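 active means GFP response versus DMSO above a set limit, roughly screen mean plus 3 SD, cut at about 180% in these data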;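 further: median GFP fluorescence of the barcode-gated MEP2-GFP cells per well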
RPL19A-GFP yeast: modulators of TOR pathway RPL19A-GFP in S. cerevisiae; 0.3% of 330,000 active; AID 2025; S. cerevisiae RPL19A-GFP strain, flow cytometry, 3 h; stronger effect = lower value; percent response vs DMSO, % at 10 µM;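 active means percent response vs DMSO below 50%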;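 further: median channel GFP fluorescence of the barcoded RPL19A-GFP strain; lower means less RPL19A-GFP as with rapamycin TOR inhibition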
AGP1 TOR yeast: yeast TOR pathway AGP1-GFP modulation; 0.02% of 320,000 active; GFP response vs DMSO, % at 10 µM; AID 2066; S. cerevisiae AGP1-GFP multiplex flow cytometry, 3 h; GFP as percent of DMSO wells;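 active means GFP response relative to DMSO above a set limit, near screen average plus 3 SD, cut at about 150% in these data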;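 further: median GFP channel fluorescence of the gated AGP1 strain per well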
CIT2 TOR yeast: alters CIT2-GFP fluorescence in TOR pathway yeast screen; S. cerevisiae CIT2-GFP strain, flow cytometry, 3 h; 100 means same as DMSO wells; GFP response vs DMSO, % at 10 µM; AID 2029; 0.065% of 320,000 active;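 active means GFP response relative to DMSO above a set limit, near the screen mean plus 3 SD, cut at about 150% in these data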;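 further: ratio of well median GFP fluorescence to mean of DMSO wells on the plate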
GASC-1 inh: inhibitors of human GASC-1 (JMJD2C) demethylase; Q9H3R0; GST-JMJD2C(1-420) H3K9me3 demethylation, DELFIA europium; inhibition, % at 2.35 µM; 0.069% of 330,000 active;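 active means more than half of a compound's replicate wells show inhibition beyond 50%, single wells judged on their own value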;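 further: signal counts dimethyl H3K9 product captured on neutravidin plate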
Target sequence (Q9H3R0 1-420 limits assumed): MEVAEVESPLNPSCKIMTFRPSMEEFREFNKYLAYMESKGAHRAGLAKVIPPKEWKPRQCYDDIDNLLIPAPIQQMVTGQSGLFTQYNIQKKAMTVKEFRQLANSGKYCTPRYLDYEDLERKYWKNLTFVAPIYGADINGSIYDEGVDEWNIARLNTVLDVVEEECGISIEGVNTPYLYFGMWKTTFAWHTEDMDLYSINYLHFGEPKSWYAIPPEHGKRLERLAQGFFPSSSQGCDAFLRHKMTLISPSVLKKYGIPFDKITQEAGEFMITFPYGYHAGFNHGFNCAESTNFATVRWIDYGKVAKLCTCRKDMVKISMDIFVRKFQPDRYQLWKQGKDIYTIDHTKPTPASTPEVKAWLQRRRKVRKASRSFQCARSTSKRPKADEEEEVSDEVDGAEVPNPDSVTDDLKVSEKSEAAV
LAP4 cherry2: reconfirmed LAP4-GFP TOR pathway modulator in yeast; shares compounds with LAP4-GFP MLPCN; S. cerevisiae LAP4-GFP strain, flow cytometry GFP, 3 h; GFP response vs DMSO, % at 10 µM; 20% of 590 active; AID 2621;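 active means GFP signal as percent of the solvent control above about 150%, meaning raised reporter expression, limit read from the data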
MEP2 cherry2: second confirmation of modulators of TOR reporter MEP2-GFP in yeast. shares compounds with LAP4-GFP MLPCN. S. cerevisiae MEP2-GFP strain, flow cytometry GFP, 3 h. GFP response vs DMSO, % at 10 µM. 10% of 590 active;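 active means GFP signal above 150% of the solvent control wells, that is a rise of more than half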;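 further: median channel GFP fluorescence of all gated yeast cells per well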
RPL19A GFP CP2: second confirmation of modulators of TOR reporter RPL19A-GFP in yeast; 3% of 590 active; GFP response vs DMSO, % at 10 µM; S. cerevisiae RPL19A-GFP strain, flow cytometry GFP, 3 h; stronger effect = lower value; 100% means same as DMSO wells; shares compounds with LAP4-GFP MLPCN;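 active means under 65% GFP response relative to DMSO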;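 further: median GFP channel fluorescence per well over the all cells gate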
CIT2-GFP pick2: yeast CIT2-GFP TOR reporter modulation, second cherry pick | 8% of 590 active | S. cerevisiae CIT2-GFP strain, flow cytometry GFP, 3 h; DMSO control wells read 100% | GFP response vs DMSO, % at 10 µM | AID 2624 | shares compounds with LAP4-GFP MLPCN;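 active means GFP response vs DMSO above about 150%, limit read from the data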;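 further: median green fluorescence per well over all gated yeast cells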
AGP1-GFP pick2: second confirmation of modulators of TOR reporter AGP1-GFP in yeast; AID 2643; S. cerevisiae AGP1-GFP strain, flow cytometry GFP, 3 h; shares compounds with LAP4-GFP MLPCN; 590 tested, under 10 active; percent response vs DMSO, % at 10 µM;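 active means over 150 percent of DMSO response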;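 further: median GFP channel fluorescence over all cells without mother daughter split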
s288c autofluor: compound is autofluorescent in yeast s288c cells; S. cerevisiae s288c, 520 nm autofluorescence, flow cytometry, 3 h; stronger effect = higher value; zero means same as solvent-only cells; shares compounds with LAP4-GFP MLPCN; fluorescence change (kMESF span) at 33 µM; 610 tested, under 10 active;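 active means fluorescence span over the dose series, or activity score, above about 33, limit read from the data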
Yeast autofl DR: TOR screen hit shows autofluorescence in yeast s288c; 110 tested, under 10 active; shares compounds with LAP4-GFP MLPCN; S. cerevisiae s288c parental, compound autofluorescence, flow cytometry, 3 h; fluorescence change (span) at 33 µM;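 active means fluorescence change span, or the activity score built from it, above 25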
TORC1 bypass gr: compounds blocking wildtype yeast growth but not TORC1 bypass cells | shares compounds with LAP4-GFP MLPCN | S. cerevisiae BY4741 spot growth rating, 48-72 h; stronger effect = lower value | growth rating (0-3) at 30 µM | 120 tested, under 10 active;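 active means growth rating at most 1 for wild type yeast while the TORC1 bypass strain still grows fully, rated 3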
A number is an active result; 0 = inactive; ? = inconclusive; - = no result given; [ ] = remark or other dose.

SMILES	LAP4-GFP MLPCN	MEP2-GFP yeast	RPL19A-GFP yeast	AGP1 TOR yeast	CIT2 TOR yeast	GASC-1 inh	s288c autofluor	others
O=C1ON=C(c2ccc(Cl)cc2)/C1=C/c1ccc(O)cc1	161.1	0	0	0	0	0	0
Cc1ccc(-c2csc3nc[nH]c(=S)c23)cc1	-	-	-	-	-	0	-
COc1ccc(C(=O)NNC(=S)NC(=O)/C=C/c2cccs2)cc1	186.1	0	0	0	0	0	0	Yeast autofl DR=0;TORC1 bypass gr=0
CCN(CC)c1ccc2cc(-c3nc4ccccc4[nH]3)c(=O)oc2c1	171	200	0	0	0	0	0
Oc1c(C(Nc2nc3ccccc3s2)c2ccco2)ccc2cccnc12 (centres undefined)	203	0	0	0	0	0	0
C[C@@]12C(=O)OC(=O)[C@]1(C)C1CCC2O1	188.9	0	0	0	0	-	0	LAP4 cherry2=213.5;MEP2 cherry2=0;RPL19A GFP CP2=0;CIT2-GFP pick2=0;AGP1-GFP pick2=0
COc1cccc(NC(=O)c2cccc(Cl)c2)c1	153.4	0	0	0	0	0	-	LAP4 cherry2=0;MEP2 cherry2=0;RPL19A GFP CP2=0;CIT2-GFP pick2=0;AGP1-GFP pick2=0
CCOC(=O)c1c(C)[nH]c(C)c1S(=O)(=O)NCCc1ccco1	0	0	0	0	0	0	-
COc1ccc(CNC(=O)CN2CCC(NC(=O)c3ccccc3C)CC2)cc1	0	0	0	0	0	0	-
Cc1cc(/C=C2/SC(=S)N(c3cccc(Cl)c3)C2=O)c(C)n1-c1cccnc1	154.3	0	0	0	0	0	0
CCN(CC)C(=O)Oc1ccnc2cc(Cl)ccc12	0	0	0	0	0	0	0	LAP4 cherry2=0;MEP2 cherry2=198;RPL19A GFP CP2=0;CIT2-GFP pick2=0;AGP1-GFP pick2=0;Yeast autofl DR=0;TORC1 bypass gr=0
COc1ccc(CCNC(=O)c2cc(-c3ccccc3)c(N3CCOCC3)s2)c(OC)c1OC	0	0	0	0	0	0	-
COc1cccc(/C=C2\SC(=S)N(CCCC(=O)Nc3ccc(C(=O)O)cc3)C2=O)c1	0	0	0	0	173	0	0	LAP4 cherry2=0;MEP2 cherry2=0;RPL19A GFP CP2=0;CIT2-GFP pick2=0;AGP1-GFP pick2=0
COc1cc(/C=C/C(=O)N2CCN(C)CC2)cc(S(=O)(=O)N2CCc3ccccc32)c1OC	0	0	0	0	0	0	-	LAP4 cherry2=0;MEP2 cherry2=0;RPL19A GFP CP2=0;CIT2-GFP pick2=0;AGP1-GFP pick2=0
N/C(Cc1ccc(Cl)c(Cl)c1)=N\OC(=O)c1cccs1	219.2	0	0	0	0	0	0
CC1(C(=O)NC(=S)NNC(=O)c2ccncc2)CCCCC1	160.4[may fluoresce green]	543.5[may fluoresce green]	0	155.8[may fluoresce green]	227.2[may fluoresce green]	0	0	LAP4 cherry2=0;MEP2 cherry2=0;RPL19A GFP CP2=0;CIT2-GFP pick2=0;AGP1-GFP pick2=0
Cc1ccc(C)c(S(=O)(=O)ON2C(=O)c3ccccc3C2=O)c1	0	0	0	0	0	0	-
COc1cccc(C(=O)NCCS(=O)(=O)NCc2ccco2)c1	151	0	0	0	0	0	-	LAP4 cherry2=0;MEP2 cherry2=0;RPL19A GFP CP2=0;CIT2-GFP pick2=0;AGP1-GFP pick2=0
CC(C)(C)C(=O)NC(=S)NNC(=O)c1sc2ccccc2c1Cl	233	0	0	0	0	0	0
Cc1oc2c(c(=O)c1C)C(=O)CC(c1ccccc1)C2 (centres undefined)	0	0	0	0	0	0	-
COc1ccc(NC(=O)c2cc(S(=O)(=O)N3CCCCC3)c[nH]2)cc1Cl	0	0	0	0	0	0	-
O=C1OC(c2ccccc2)c2ccccc21 (centres undefined)	0	0	0	0	0	0	-
Oc1ccc(COCc2ccccc2)c2cccnc12	160	0	0	0	0	?	0
CCCn1ncc(CN2CCC(n3nccc3NC(=O)CCc3ccccc3)CC2)c1C	0	0	0	0	0	0	-
N#C/C(=C\c1c(Oc2ccccc2Cl)nc2ccccn2c1=O)C(=O)NC1CCS(=O)(=O)C1 (centres undefined)	0	0	0	0	0	0	-
SMILES	LAP4-GFP MLPCN	MEP2-GFP yeast	RPL19A-GFP yeast	AGP1 TOR yeast	CIT2 TOR yeast	GASC-1 inh	s288c autofluor	others
Cn1c(=O)c2ncn(CC(=O)Nc3nc(-c4ccc(Cl)cc4)cs3)c2n(C)c1=O	0	0	0	0	0	0	-
CCOC(=O)c1sc(Nc2ccccc2Cl)nc1C	0	0	0	0	0	0	-	LAP4 cherry2=0;MEP2 cherry2=0;RPL19A GFP CP2=0;CIT2-GFP pick2=0;AGP1-GFP pick2=0
Cc1ccc(NC(=O)CCn2c(=O)[nH]c3ccsc3c2=O)cc1F	0	0	0	0	0	0	-
O=C(COC(=O)c1cc([N+](=O)[O-])ccc1NCCO)Nc1cccnc1Cl	0	0	0	0	0	0	-
CCCNC(=O)c1onc(CSc2ccc(Cl)cc2)c1C(=O)NC(C)C	173	0	0	0	0	0	-	LAP4 cherry2=0;MEP2 cherry2=0;RPL19A GFP CP2=0;CIT2-GFP pick2=0;AGP1-GFP pick2=0
O=C(CSc1nc(-c2ccccc2)cc(=O)[nH]1)Nc1ccc(F)c(F)c1	0	0	0	0	0	0	-
COc1ccc(N(CC(=O)N/N=C/c2ccc(OC)cc2OC)S(=O)(=O)c2ccccc2)cc1	0	0	0	0	0	0	-
O=C(/C=C/c1ccccc1)C1=C(O)C(=O)N(CCO)C1c1ccccc1[N+](=O)[O-] (centres undefined)	0	0	0	0	0	0	-
Cc1ccc(NC(=O)ON=C2CCCC2)cc1	0	0	0	0	219.0	0	0
CNc1nc(N)c([N+](=O)[O-])c(Nc2ccc(OC)cc2)n1	-	-	-	-	-	-	-	Yeast autofl DR=0;TORC1 bypass gr=0
Oc1c(Cl)cc(Cl)c2cccnc12	-	-	-	-	-	0	-
Cc1cc2c(C)nc3ccccc3c2o1	0	0	0	0	0	0	-	LAP4 cherry2=0;MEP2 cherry2=0;RPL19A GFP CP2=0;CIT2-GFP pick2=0;AGP1-GFP pick2=0
